Reference: PubChem BioAssay (Tox21)
Values joined by “and” are separate entries in the source; they are usually repeats but may differ in a detail not shown here. Equal entries are not always repeated. Records with an inconclusive call do not appear. Entries that show only a call come without a potency. Some structures have more than one record in an assay (separate samples or runs), and their calls can disagree. Active and inactive are the calls of the source. Unless noted, calls follow the shape of the dose curve; as a rule, active = well fitted curve in the direction sought with a large enough effect in the repeat runs; inconclusive = weak or mixed curves; inactive = no such curve, though single readings can be large; an effect the other way counts as inactive or inconclusive.

Key:
[1] = molecular target: Progesterone receptor (Homo sapiens) (UniProt P06401); assay: qHTS assay to identify small molecule antagonists of the progesterone receptor (PR) signaling pathway (AID 1346795; active = well fitted inhibition curve with a large enough effect in the signal ratio in the repeat runs, not every such curve was filed as active; the % refers to the signal ratio; also: potency is read from the fitted curve at half-maximal effect)
How it was run: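 After 6 hr plating at 37C in 2% stripped-serum medium, PR-UAS-bla HEK293T cells got compounds, then 1 nM R5020. Sixteen hours later, LiveBLAzer substrate was applied for 2 hr at room temperature and fluorescence was recorded.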

[2] = qHTS assay to identify small molecule antagonists of the progesterone receptor (PR) signaling pathway - cell viability counter screen (AID 1346798); also: nearly all actives have a fitted effect of over 50% in size; also: potency is read from the fitted curve at half-maximal effect; as to activity change, negative = cytotoxicity: series mostly up to about 92 µM
How it was run: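 Viability was determined by ATP-based luminescence (CellTiter-Glo) in PR-UAS-bla HEK293T cells cultured in 2% charcoal-stripped serum and incubated 16 hr with compounds under R5020 stimulation.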

[3] = qHTS assay to identify small molecule agonists of the progesterone receptor (PR) signaling pathway - cell viability counter screen (AID 1346799; calls by dose curve; also: nearly all actives have a fitted effect of over 45% in size; also: potency is read from the fitted curve at half-maximal effect)
How it was run: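 Viability was scored by ATP luminescence (CellTiter-Glo, 30 min, room temperature) in the same wells used for the reporter readout, after 16 hr compound exposure of PR-UAS-bla HEK293T cells.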

[4] = qHTS assay to identify small molecule antagonists of the TGF-beta/Smad signaling pathway - cell viability counter screen (AID 1346824); also: nearly all actives have a fitted effect of over 50% in size; also: potency is read from the fitted curve at half-maximal effect
How it was run: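 Cytotoxicity counter-screen run in the same wells as the beta-lactamase Smad reporter read: CellTiter-Glo luminescence after 30 min at room temperature. HEK 293T SBE-bla cells had 5 hr compound exposure at 37 C with TGF-beta1 (0.25 ng/mL stock).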

[5] = qHTS assay to identify small molecule agonists of the TGF-beta/Smad signaling pathway - cell viability counter screen (AID 1346829); also: nearly all actives have a fitted effect of over 45% in size; also: potency is read from the fitted curve at half-maximal effect; as to activity change, negative = cytotoxicity: top concentration of the series differs between compounds
How it was run: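 Cytotoxicity counter screen: CellTiter-Glo luminescence (30 min, room temperature) measured in the SBE-bla HEK 293T reporter wells after 5 hr compound treatment at 37 C and the 2 hr substrate step.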

[6] = qHTS assay to identify small molecule agonists of the TGF-beta/Smad signaling pathway (AID 1346859; active = well fitted activation curve with a large enough effect in the signal ratio in the repeat runs, not every such curve was filed as active; the % refers to the signal ratio; also: series mostly up to about 77 µM)
How it was run: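 Dual-wavelength fluorescence (460/530 nm emission) quantified beta-lactamase expression under the Smad binding element in HEK 293T cells following 5 hr compound treatment at 37 C.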

[7] = Human pregnane X receptor (PXR) small molecule agonists, qHTS cell viability counter screen (AID 1346977); also: nearly all actives have a fitted effect of over 50% in size; also: potency is read from the fitted curve at half-maximal effect
How it was run: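 HepG2 cells stably carrying the PXR-Luc reporter are cultured with 5% charcoal-stripped FBS and treated with compounds for 24hr. CellTiter-Fluor is added at 23hr and fluorescence is read after 1hr.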

[8] = Caspase-3/7 induction in HepG2 cells by small molecules, qHTS assay (AID 1346978); also: nearly all actives have a fitted effect of over 15% in size; also: potency is read from the fitted curve at half-maximal effect
How it was run: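 Caspase-3/7 induction was measured by Caspase-Glo 3/7 luminescence (30 min, room temperature) after a 17 hr compound exposure of wild-type HepG2 cells seeded at 2,000 per well and pre-incubated 5 hr.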

[9] = molecular target: Thyrotropin-releasing hormone receptor (Homo sapiens) (UniProt P34981); assay: qHTS assay to identify small molecule antagonists of the thyrotropin-releasing hormone receptor (TRHR) signaling pathway (AID 1346877; active = well fitted inhibition curve with a large enough effect in the repeat runs, not every such curve was filed as active; also: series mostly up to about 51 µM)
How it was run: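 HEK293/TRHR cells, 18 h, 37 °C; Ca2+ dye 2 h; cpd 5 min RT; TRH 1 nM final; fluorescence read 3 min, 1 s intervals; 15 concs, triplicate.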

[10] = molecular target: Thyrotropin-releasing hormone receptor (Homo sapiens) (UniProt P34981); assay: qHTS assay to identify small molecule agonists of the thyrotropin-releasing hormone receptor (TRHR) signaling pathway (AID 1346891; calls by dose curve;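 also: HEK293 cells expressing TRHR with calcium dye readout; series mostly up to about 58 µM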)
How it was run: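 Kinetic fluorescence (3 min, 1 s intervals) reported intracellular calcium after compound transfer onto TRHR-Hek293 cells pre-loaded with dye for 2 h at 37 °C.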

Thyrotropin-releasing hormone receptor (Homo sapiens), sequence (P34981 whole entry, looked up): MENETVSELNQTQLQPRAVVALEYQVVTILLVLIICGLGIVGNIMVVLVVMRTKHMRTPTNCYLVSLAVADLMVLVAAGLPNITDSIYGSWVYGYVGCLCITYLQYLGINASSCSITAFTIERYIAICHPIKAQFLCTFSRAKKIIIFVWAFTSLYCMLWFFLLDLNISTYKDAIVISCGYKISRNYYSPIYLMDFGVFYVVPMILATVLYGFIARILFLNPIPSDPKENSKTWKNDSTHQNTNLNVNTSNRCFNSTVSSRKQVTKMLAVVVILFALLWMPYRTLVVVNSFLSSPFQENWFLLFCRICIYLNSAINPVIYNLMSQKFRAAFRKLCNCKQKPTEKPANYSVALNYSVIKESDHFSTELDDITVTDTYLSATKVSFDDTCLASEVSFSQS
Progesterone receptor (Homo sapiens), sequence (P06401 whole entry, looked up): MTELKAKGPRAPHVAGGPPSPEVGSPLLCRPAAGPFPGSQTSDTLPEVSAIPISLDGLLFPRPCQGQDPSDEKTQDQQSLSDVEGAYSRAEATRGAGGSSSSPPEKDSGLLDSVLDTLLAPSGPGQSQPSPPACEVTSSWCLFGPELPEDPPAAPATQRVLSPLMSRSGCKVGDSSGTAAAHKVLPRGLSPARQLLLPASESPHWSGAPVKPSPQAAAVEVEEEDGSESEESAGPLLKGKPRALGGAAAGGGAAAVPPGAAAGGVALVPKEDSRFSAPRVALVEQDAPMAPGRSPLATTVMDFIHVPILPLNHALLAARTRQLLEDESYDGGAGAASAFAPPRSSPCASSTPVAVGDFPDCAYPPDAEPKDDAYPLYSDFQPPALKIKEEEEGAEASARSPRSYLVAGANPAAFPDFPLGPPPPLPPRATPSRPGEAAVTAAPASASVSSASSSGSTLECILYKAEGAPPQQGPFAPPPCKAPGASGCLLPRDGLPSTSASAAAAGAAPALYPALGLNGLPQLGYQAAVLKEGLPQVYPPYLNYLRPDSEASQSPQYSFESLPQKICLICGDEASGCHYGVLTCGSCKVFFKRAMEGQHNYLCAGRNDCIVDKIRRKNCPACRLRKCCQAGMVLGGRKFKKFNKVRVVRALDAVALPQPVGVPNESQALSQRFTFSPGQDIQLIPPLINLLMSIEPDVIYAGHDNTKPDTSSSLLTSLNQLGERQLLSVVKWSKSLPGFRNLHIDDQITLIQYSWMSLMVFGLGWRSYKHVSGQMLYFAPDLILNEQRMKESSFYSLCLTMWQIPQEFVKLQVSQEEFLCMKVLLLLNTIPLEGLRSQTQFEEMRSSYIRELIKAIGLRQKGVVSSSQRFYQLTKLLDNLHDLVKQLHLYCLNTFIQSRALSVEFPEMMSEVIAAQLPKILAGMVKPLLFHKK

| SMILES | Potency [1] | Potency [2] | Potency [3] | Potency [4] | Potency [5] | outcome [6] | Potency [7] | Potency [8] | Potency [9] | Potency [10] | activity change, negative = inhibition [1] | activity change, negative = cytotoxicity [3] |
| --- | --- | --- | --- | --- | --- | --- | --- | --- | --- | --- | --- | --- |
| C=C(C)C1CC=C(C)C(OC(C)=O)C1 (configuration not stated) | inactive | inactive | inactive | inactive | inactive | inactive | inactive | inactive |  |  |  |  |
| CCN(CC)C(=O)Nc1ccc(OCC(O)CNC(C)(C)C)c(C(C)=O)c1 (configuration not stated) | inactive | inactive | inactive | inactive | inactive |  |  | inactive | inactive | inactive |  |  |
| O=C(OCc1ccccc1)c1ccc(O)cc1 | 34.4 µM (active) and 26.6 µM (active) | inactive | inactive | inactive | inactive |  | inactive |  | inactive | inactive |  |  |
| CCOC(=O)C(C)C(C)=O (configuration not stated) | inactive | inactive | inactive | inactive | inactive | inactive | inactive | inactive |  | inactive |  |  |
| CNC1(C)C2CCC(C2)C1(C)C (configuration not stated) | inactive | inactive | inactive | inactive | inactive |  | inactive | inactive | inactive | inactive |  |  |
| c1ccc2n[nH]nc2c1 | inactive | inactive | inactive | inactive | inactive | inactive | inactive | inactive |  |  |  |  |
| CCn1c2ccccc2c2cc(N)ccc21 | 34.4 µM (active) | inactive | inactive | inactive | inactive | inactive | inactive |  |  |  |  |  |
| CCCOC(=O)c1cc(O)c(O)c(O)c1 | inactive | inactive | inactive | inactive | inactive | inactive |  | inactive |  |  |  |  |
| O=C(Oc1ccccc1)c1ccccc1O | inactive | inactive | inactive | inactive | inactive | inactive | inactive | inactive |  |  |  |  |
| O=C1CC2(CCCC2)CC(=O)N1CCCCN1CCN(c2ncccn2)CC1 | inactive | inactive | 5.45 µM (active) and inactive | inactive | inactive |  |  | inactive | inactive | inactive |  |  |
| CC(C)CCOC(=O)c1ccc(N(C)C)cc1 | inactive | inactive | inactive | inactive | inactive |  | inactive | inactive | inactive | inactive |  |  |
| C=CC(=O)OCCCCCCCC | inactive | inactive | inactive | inactive | inactive | inactive | inactive |  |  |  |  |  |
| CCC[C@H](N[C@@H](C)C(=O)N1[C@H](C(=O)O)C[C@@H]2CCCC[C@@H]21)C(=O)OCC | inactive | inactive | inactive | inactive | inactive | inactive |  | inactive |  |  |  |  |
| CC(C)(C)NCC(O)COc1ccccc1OCC1CCCO1 (configuration not stated) | inactive | inactive | inactive | inactive | inactive | inactive | inactive |  |  |  |  |  |
| OCCN1CCNCC1 | inactive | inactive | inactive | inactive | inactive | inactive |  | inactive |  | inactive |  |  |
| c1cnc2cc3c(cc2n1)C1CNCC3C1 | inactive | inactive | inactive | inactive | inactive | inactive | inactive |  |  |  |  |  |
| N[C@@H]1CONC1=O | inactive | inactive | inactive | inactive | inactive | inactive | inactive | inactive |  |  |  |  |
| COc1ccc(CCN2CCC(Nc3nc4ccccc4n3Cc3ccc(F)cc3)CC2)cc1 | 18.8 µM (active) | 17.6 µM (active) and 23.7 µM (active) | 14 µM (active) | 39.8 µM (active) | 44.6 µM (active) |  |  | 7.86 µM (active) | inactive | inactive |  |  |
| O=C(O)c1cn(-c2ccc(F)cc2)c2cc(N3CCNCC3)c(F)cc2c1=O |  | inactive |  | inactive | inactive | inactive | inactive | inactive |  |  | 13.8% [at 18.9 µM] (inactive) | 10.6% [at 19 µM] (inactive) |
| CC(C)(C)NC(=O)[C@@H]1CN(Cc2cccnc2)CCN1C[C@@H](O)C[C@@H](Cc1ccccc1)C(=O)N[C@H]1c2ccccc2C[C@H]1O | inactive | inactive | inactive | inactive | inactive | inactive | inactive |  |  |  |  |  |
| CC(COc1ccccc1)N(CCCl)Cc1ccccc1 (configuration not stated) | 30.6 µM (active) and 26.6 µM (active) | inactive | inactive | inactive | inactive | inactive | inactive | inactive |  |  |  |  |
| CC(=O)CC(=O)Nc1ccc2[nH]c(=O)[nH]c2c1 | inactive | inactive | inactive | inactive | inactive | inactive | inactive | inactive |  | inactive |  |  |
| C/C=C/c1ccc(OCC)c(O)c1 | inactive | inactive | inactive | inactive | inactive | inactive | inactive |  |  |  |  |  |

| SMILES | Potency [1] | Potency [2] | Potency [3] | Potency [4] | Potency [5] | outcome [6] | Potency [7] | Potency [8] | Potency [9] | Potency [10] | activity change, negative = inhibition [1] | activity change, negative = cytotoxicity [3] |
| --- | --- | --- | --- | --- | --- | --- | --- | --- | --- | --- | --- | --- |
| COc1ccc(COC(C)=O)cc1 | inactive | inactive | inactive | inactive | inactive | inactive | inactive | inactive |  |  |  |  |
| Cc1cccc(O)c1C | inactive | inactive | inactive | inactive | inactive |  | inactive |  | inactive | inactive |  |  |
| c1cc(C(c2ccc(OCC3CO3)cc2)C(c2ccc(OCC3CO3)cc2)c2ccc(OCC3CO3)cc2)ccc1OCC1CO1 (configuration not stated) | inactive | inactive | inactive | inactive | inactive |  | inactive |  | inactive | inactive |  |  |
| O | inactive | inactive | inactive | inactive | inactive |  | inactive |  | inactive | inactive |  |  |
| NCCCCCC(=O)O | inactive | inactive | inactive | inactive | inactive |  | inactive | inactive | inactive | inactive |  |  |
| COc1cc(C(=S)N2CCOCC2)ccc1O | inactive | inactive | inactive | inactive | inactive | inactive |  | inactive |  |  |  |  |
| NC(=Nc1ccccc1)Nc1ccccc1 | inactive | inactive | inactive | inactive | inactive | inactive | 4.86 µM (active) | inactive |  |  |  |  |
| COc1ccc(Cc2cnc(N)nc2N)cc1OC | inactive | inactive | inactive | inactive | inactive |  |  | inactive | inactive | inactive |  |  |
| CCn1cc(C(=O)O)c(=O)c2cc(F)c(N3CCNC(C)C3)c(F)c21 (configuration not stated) | inactive | inactive | inactive | inactive | inactive | inactive | inactive | inactive |  |  |  |  |
| O=Cc1ccc(Cl)cc1 | inactive | inactive | inactive | inactive | inactive |  | inactive | inactive | inactive | inactive |  |  |
| CCc1cc(C(C)(C)C)c(O)c(C(C)(C)C)c1 | inactive | inactive | inactive | inactive | inactive | inactive |  | inactive |  | inactive |  |  |
| CC(=O)N[C@@H](CS)C(=O)O | inactive | inactive | inactive | inactive | inactive | inactive |  | inactive |  |  |  |  |
| CC(C)(C)NCC(O)c1cc(O)cc(O)c1 (configuration not stated) | inactive | inactive | inactive | inactive | inactive | inactive | inactive | inactive |  |  |  |  |
| C[N+]1([O-])CCOCC1 | inactive | inactive | inactive | inactive | inactive |  |  |  | inactive | inactive |  |  |
| C=CS(=O)(=O)O | inactive | inactive | inactive | inactive | inactive |  | inactive |  | inactive | inactive |  |  |
| Nc1cc(Cl)c(-c2cc(Cl)c(N)cc2Cl)cc1Cl | 2.73 µM (active) | 38.5 µM (active) and 43.3 µM (active) | 30.6 µM (active) and 21.7 µM (active) |  |  | inactive |  |  |  | inactive |  |  |
| Nc1nc(=S)c2[nH]cnc2[nH]1 | inactive | inactive | 4.73 µM (active) | inactive |  |  | inactive | inactive |  | inactive |  |  |
| COC(c1ccccc1)(c1ccccc1)[C@H](Oc1nc(C)cc(C)n1)C(=O)O | inactive |  | inactive | inactive | inactive | inactive |  |  |  |  |  |  |
| OCC(CO)N[C@H]1C[C@](O)(CO)[C@@H](O)[C@H](O)[C@H]1O | inactive | inactive | inactive | inactive | inactive |  |  | inactive | inactive |  |  |  |
| Cc1c(O)cccc1C(=O)N[C@@H](CSc1ccccc1)[C@H](O)CN1C[C@H]2CCCC[C@H]2C[C@H]1C(=O)NC(C)(C)C | 13.3 µM (active) and 21.1 µM (active) | 29.8 µM (active) | 26.6 µM (active) |  |  |  |  | 66.8 µM (active) |  |  |  |  |
| Oc1ccc(Cl)cc1Cc1cc(Cl)ccc1O | 15.6 µM (active) and 15.4 µM (active) and 18.8 µM (active) | inactive | 69.8 µM (active) |  | inactive | inactive | 35.5 µM (active) and 30.6 µM (active) and 16.8 µM (active) | inactive | inactive | inactive |  |  |
| O=Nc1ccc(Nc2ccccc2)cc1 | 54.5 µM (active) |  |  | inactive | inactive | inactive |  | inactive |  | inactive |  |  |
